Measurements: PubChem BioAssay AID488857 (Sanford-Burnham Center for Chemical Genomics, 2010)
Out of some 1,400 compounds screened, about 560 (40%) were called active. So high a share suggests a set chosen from earlier hits. Some of the results follow. Values without a mark were called inactive.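 The calls were made as follows: active = mean inhibition over duplicate tests at 10 µM above 50%; inactive = the rest.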

Assay: ASC/caspase-1 reporter retest in S. cerevisiae at one dose, specificity check for NALP1 project (AID 488857)
Settings: S. cerevisiae ASC/Caspase-1, beta-galactosidase luminescence, 24 h; at 10 µM; stronger effect = higher value

Structure (SMILES) | inhibition
CSc1nc(C)cc(OCCO)n1 | 40.9%
CCOc1ccccc1N/C=C(\C#N)c1nc2ccccc2n1C | 26.1%
CCSc1nnc(-c2ccncc2)n1Cc1ccccc1 | 23.7%
COc1ccc(OC)c(S(=O)(=O)Nc2ccc(O)c3ccccc23)c1 | 28.8%
Cc1ccc(C(=O)c2c(NC(=O)c3ccncc3)sc3c2CCCC3)cc1 | 58.1% (active)
COc1ccc2c(c1)O/C(=C\c1sccc1C)C2=O | 66.5% (active)
CNC(=O)c1nnsc1S(=O)(=O)c1ccc(Cl)cc1 | 73% (active)
CN1CCN(C(=O)CSc2nc3c(c(=O)n(C)c(=O)n3C)n2C)CC1 | 31.1%
Cc1ccc(/C=C/C(=O)NCc2ccc3c(c2)OCO3)o1 | 42.4%
O=C(N/N=C\c1cccc([N+](=O)[O-])c1O)C1COc2ccccc2O1 (configuration not stated) | 81.3% (active)
COc1cccc(/C=N/NC(=O)CCc2c(C)n[nH]c2C)c1 | 30.6%
Oc1c(Br)cc(Br)cc1C=Nc1cccnc1 | 54.1% (active)
O=C(Nc1cccc(N=Cc2cc(Br)cc(Br)c2O)c1)c1ccco1 | 57% (active)
CSc1ccc2c(c1)N(CCC1CCCCN1C)c1ccccc1S2 (configuration not stated) | 81.8% (active)
O=C(OC1CCOC1=O)c1cc(-c2ccc(Br)cc2)nc2ccccc12 (configuration not stated) | 46.6%
Cc1ccc(C(=O)/C=C/c2cn(CC(O)CN3CCOCC3)c3ccccc23)cc1 (configuration not stated) | 52.7% (active)
COC(=O)c1cc(OC)c(OC)cc1NC(=S)N1CCN(c2ccccc2)CC1 | 39.1%
CC(NCCC(c1ccccc1)c1ccccc1)c1ccccc1 (configuration not stated) | 50.4% (active)
O=C(Nc1ccc(-c2nc3ccccc3s2)cc1)C1=COCCO1 | 55.6% (active)
CCOC(=O)c1c(NC2OC(=O)c3c2ccc(OC)c3OC)sc(C(=O)OC(C)(C)C)c1C (configuration not stated) | 65.2% (active)
c1ccc(-c2noc(-c3ccccc3-c3ccccc3)n2)cc1 | 23.6%
COc1ccc2c(c1)C1=NN(/C(C)=C/C(C)=O)C(c3cccc(F)c3)C1CC2 (configuration not stated) | 47.5%
COC(=O)c1ccccc1SC1CC(=O)N(c2ccccc2)C1=O (configuration not stated) | 49.2%
CC(C)(C)c1nnc(N/N=C/c2cc(Br)ccc2O)n(N)c1=O | 86.8% (active)
CCN1CCN(C(=S)Nc2ccc(Cl)c(Cl)c2)CC1 | 22.7%
COc1ccc(/C=N/N2CCOCC2)cc1COc1ccc(Cl)cc1 | 61% (active)

Structure (SMILES) | inhibition
COc1ccc(N=c2cc(-c3ccc(OC)cc3)oc3ccccc23)cc1 | 54.5% (active)
CC(=O)/C=C/n1c(=S)oc2ccccc21 | 23.2%
O=C1/C(=C/c2cccnc2)SC(=S)N1C1CCS(=O)(=O)C1 (configuration not stated) | 32.4%
CCOC(=O)CNC(c1ccccc1)c1cc(Br)ccc1NC(=O)CCN1CCOCC1 (configuration not stated) | 44.6%
COC(=O)c1ccc(NC(=O)CN2C(=O)CNC2=O)cc1 | 30.4%
COC(=O)CCn1nnc(-c2ccc(C(C)C)cc2)n1 | 41.2%
CCN1/C(=C\c2ccc3ccccc3[n+]2CC)Sc2cc(C)ccc21 | 100% (active)
COc1cccc(C2c3c(-c4ccccc4O)n[nH]c3C(=O)N2Cc2ccco2)c1 (configuration not stated) | 47.1%
Cc1cc(N/N=C/c2ccc(Cl)cc2)nc(NCc2ccccc2)n1 | 78.7% (active)
CCOC(=O)CCCNC(=O)COC(=O)c1ccc(O)cc1 | 35.5%
CC1CCCN(CCOCCOc2ccc(Br)cc2Cl)C1 (configuration not stated) | 59.5% (active)
COc1ccc(OCCCC(=O)NCC(C)C)cc1 | 39.5%
O=S(=O)(CC(CN1CCCCC1)N1CCCCC1)c1ccc2ccccc2c1 (configuration not stated) | 59.8% (active)
COc1ccc(NC(=O)c2sc(N3CCOCC3)nc2-c2ccccc2)c(OC)c1 | 57.7% (active)
O=c1cc(CSc2ccc(Cl)cc2)[nH]c2[nH]n(-c3ccccc3)c(=O)c12 | 42.8%
CCNc1ccc(Br)cc(C(=O)/C=C/c2c(Cl)cccc2Cl)c1=O | 42.6%
O=c1c(O)c(-c2cccs2)oc2ccccc12 | 91% (active)
COC(=O)c1ccccc1SC1CC(=O)N(c2cccc(C)c2)C1=O (configuration not stated) | 37.6%
CCN1/C(=C/c2ccc3cc(C)ccc3[n+]2CC)Sc2ccccc21 | 100% (active)
CCN(C(=O)[C@@H]1CCCN1C(=O)c1cccs1)c1nc2cc(Cl)ccc2s1 | 62.6% (active)
c1cnc2c(c1)ccc1cccnc12 | 84.1% (active)
Cc1ccc2c(c1)c1c3n2CCCNC3CCC1 (configuration not stated) | 33%
O=C(C(Cc1ccccc1)n1cccc1)N1CCN(c2ccccc2)CC1 (configuration not stated) | 49.2%
O=C(Nc1nc2ccccc2s1)C1c2ccccc2Oc2ccccc21 | 39.3%
CC(C)Oc1ccc(OCCNC2CCCC2)cc1 | 45.6%
CCN(CC)CCCOc1ccc(Cl)c(Cl)c1 | 39.4%

Structure (SMILES) | inhibition
Cc1ccc(CN(C(=O)CNC(=O)c2cccs2)C(C(=O)NCC2CCCO2)c2ccccc2)cc1 (configuration not stated) | 38.1%
Cc1ccc(/C=N/Nc2ccnc3cc(Cl)ccc23)c(C)c1 | 55% (active)
COc1ccccc1CN(Cc1nc2ccccc2c(=O)[nH]1)C(=O)Nc1ccccc1 | 46.4%
Clc1ccc2c(N/N=C/c3ccccc3Br)ccnc2c1 | 31.4%
Cc1cc(C)cc(OCc2nnc(SCC(=O)OC(C)C)o2)c1 | 61.5% (active)
COc1ccc(C(C)C)cc1S(=O)(=O)n1cnc(C)c1 | 42.7%
CC1=C/C(=N\OS(=O)(=O)c2ccccc2)C(C(C)C)=CC1=O | 91.2% (active)
CCOC(=O)N1CCN(c2c(NCCOC)c(=O)c2=O)CC1 | 32.5%
CCc1ccc(C(=O)NCc2ccc(Cl)cc2Cl)cc1 | 49.6%
Cc1cc(=O)oc2cc(OCC(=O)N3CCN(C(=O)c4ccco4)CC3)ccc12 | 30.7%
Nc1c(C(=O)NCc2ccc3c(c2)OCO3)nnn1-c1ccc(OC(F)(F)F)cc1 | 48.9%
CC1CCCC(C)N1C(=O)CN1CCN(c2nc(-c3ccc(F)cc3)cs2)CC1 (configuration not stated) | 44.5%
CS(=O)(=O)N(Cc1ccccc1)c1ccc(C(=O)Nc2ccc3c(c2)OCO3)cc1 | 36%
CC1CCCC/C1=N\Nc1ccc(S(N)(=O)=O)cc1[N+](=O)[O-] (configuration not stated) | 25.7%
Cc1ccc(C(=O)O)cc1N=Cc1cc(Br)cc(Br)c1O | 83.5% (active)
O=C(NC(=S)NCCCN1CCOCC1)c1ccc([N+](=O)[O-])cc1 | 37%
O=[N+]([O-])c1cc(Cc2ccccc2)cc(C=Nc2ccc(N3CCOCC3)cc2)c1O | 51.5% (active)
CC(C)(C#CCN1CCCCC1)OCCOC(c1ccccc1)c1ccccc1 | 30.2%
O=C(c1ccc(Br)o1)N(c1ccccn1)C1CCCCC1 | 33.8%
COc1ccccc1OCC(=O)NCCSCc1cccc(Cl)c1 | 61.4% (active)
N#Cc1ccc(Oc2nc(Nc3ccc(F)cc3)nc(N3CCCC3)n2)cc1 | 37.5%
Nc1ccc2c(c1)C/C(=C/c1ccco1)C2=O | 21.8%
CNC(=S)N/N=C/c1cc(Br)cc(Br)c1O | 85.5% (active)
CN1C/C(=C/c2ccncc2)C(=O)/C(=C/c2ccncc2)C1 | 26.9%
Cc1cccc(NC(=O)c2ccc(C3SCC(=O)N3CCc3ccccc3)cc2)c1C (configuration not stated) | 60.8% (active)
CC1CN(C(=O)Nc2ccc3c(c2)OCO3)CC(C)O1 (configuration not stated) | 27.1%

Structure (SMILES) | inhibition
CCOC(=O)c1cc(-c2ccccc2)n(CCC(=O)N2CCN(c3ccccn3)CC2)c1C | 32.7%
Cc1ccc(OCCCCN2CCCCC2)c(Br)c1 | 62.1% (active)
COc1cc(-c2nc(C(F)(F)F)c(OC)o2)cc(OC)c1OC | 44.9%
Cc1c(NC(=O)c2cc3c(s2)-c2ccccc2OC3)cccc1[N+](=O)[O-] | 72% (active)
N=c1ccn(Cc2ccc(Cl)cc2Cl)cc1 | 38%
COc1cc(N2C(=O)CSC2=S)cc(OC)c1OC | 81.3% (active)
CCC(C)c1ccc(OCCn2ccnc2)cc1 (configuration not stated) | 73.5% (active)
Cc1ccc(NC(=S)Nc2ccc(Cl)c(Cl)c2)c(OC(F)F)c1 | 45.8%
COC(=O)c1sccc1N/N=C(\C)c1ccc(F)c(Cl)c1 | 36%
CSc1ccc(S(=O)(=O)NCc2ccc(C)cc2)cc1 | 56% (active)
C/C(=N\N(C)C)C1=C(O)c2ccccc2C1=O | 32.5%
CCOc1ccc(OCCCCn2ccnc2)cc1 | 54.8% (active)
CCCCCCOc1ccc(OC(=O)c2ccncc2)cc1 | 14.7%
O=C(c1cnn2ccccc12)N1CCc2ccccc21 | 57.4% (active)
COc1cc(C(=O)CCN2CCC(c3ccccc3)C2)cc(OC)c1OC (configuration not stated) | 44.2%
Cc1ccccc1Nc1cc(C)c2c(O)cccc2n1 | 77.8% (active)
CC1CCN(c2nc(CN3CCCCC3)nc3scc(-c4ccccc4)c23)CC1 | 65.8% (active)
CC1CCN(c2ccccc2NC(=O)c2ccc(N3CCOCC3)c([N+](=O)[O-])c2)CC1 | 27.4%
C(#Cc1ccc(C#CCN2CCCC2)cc1)CN1CCCC1 | 42.5%
Cc1cc(N2CCOCC2)n2ncc(-c3ccccc3)c2n1 | 71.5% (active)
CCOc1ccc(NC(=O)c2cc3c(C)nc4ccccc4c3o2)cc1 | 33.2%
CCOc1ccccc1C(=O)OCC(=O)Nc1ccc(N2CCCCC2)cc1 | 67.3% (active)
COc1ccc(NC(=O)CC2Sc3ncnn3C2=O)cc1 (configuration not stated) | 75.8% (active)
COc1cc(C2SCC(=O)N2CCCN(C)C)cc(OC)c1OC (configuration not stated) | 23.1%
